Molecular target: Nonstructural protein 3 (Zika virus) (UniProt A0A024AXB9)
Conditions: PRVABC59, Concentration 10.0 uM

Sequence of Nonstructural protein 3 (Zika virus) (A0A024AXB9 as listed by the source): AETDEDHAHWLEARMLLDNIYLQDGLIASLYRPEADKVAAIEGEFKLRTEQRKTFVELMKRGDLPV

NCCCCc1ccc(NC(=O)c2cc(Cl)cc3[nH]ncc23)cc1
pKD (Immobilization level 10000.0 pg/mm2, Rmax 4.0 pg/mm2, ka 200640.001 M-1s-1, kd 1.917 1/s): 5.02 | pKD (Immobilization level 12000.0 pg/mm2, Rmax 9.0 pg/mm2, ka 275409.297 M-1s-1, kd 4.372 1/s): 4.8 | pKD (Immobilization level 13000.0 pg/mm2, Rmax 11.0 pg/mm2, ka 186293.866 M-1s-1, kd 4.24 1/s): 4.64

O=C(Nc1ccc2c(c1)CNC2)c1c[nH]c2ncc(F)cc12
pKD (Immobilization level 5500.0 pg/mm2, Rmax 31.0 pg/mm2, ka 181164.217 M-1s-1, kd 6.639 1/s): 4.44

COC(=O)CNC(=O)[C@H](Nc1ccc2c(c1)CNC2)c1cc(Cl)cc(C2CC2)c1
pKD (Immobilization level 10000.0 pg/mm2, Rmax 43.0 pg/mm2, ka 346362.757 M-1s-1, kd 0.129 1/s): 6.43 | pKD (Immobilization level 12000.0 pg/mm2, Rmax 59.0 pg/mm2, ka 177006.564 M-1s-1, kd 0.106 1/s): 6.22 | pKD (Immobilization level 13000.0 pg/mm2, Rmax 62.0 pg/mm2, ka 244445.044 M-1s-1, kd 0.134 1/s): 6.26

O=C(Nc1ccc2c(c1)CN(CC(F)F)C2)c1cc(Cl)cc2[nH]ncc12
pKD (Immobilization level 5500.0 pg/mm2, Rmax 11.0 pg/mm2, ka 80918.609 M-1s-1, kd 0.287 1/s): 5.45

N#C[C@H](Nc1ccc2c(c1)CNC2)c1cccc2[nH]ncc12
pKD (Immobilization level 10000.0 pg/mm2, Rmax 24.0 pg/mm2, ka 92252.014 M-1s-1, kd 0.378 1/s): 5.39 | pKD (Immobilization level 12000.0 pg/mm2, Rmax 16.0 pg/mm2, ka 78971.5 M-1s-1, kd 0.214 1/s): 5.57 | pKD (Immobilization level 13000.0 pg/mm2, Rmax 22.0 pg/mm2, ka 80847.64 M-1s-1, kd 0.299 1/s): 5.43

NCc1cc(NC(=O)c2cc(Cl)cc(NC(=O)OCc3ccccc3)c2)cc(C2=CC[C@H](C(=O)O)C2)c1
pKD (Immobilization level 5500.0 pg/mm2, Rmax 9.0 pg/mm2, ka 171424.656 M-1s-1, kd 2.389 1/s): 4.86

CCc1ncc(Cl)cc1C(=O)Nc1ccc2c(c1)CNC2
pKD (Immobilization level 10000.0 pg/mm2, Rmax 18.0 pg/mm2, ka 231152.44 M-1s-1, kd 2.909 1/s): 4.9 | pKD (Immobilization level 12000.0 pg/mm2, Rmax 36.0 pg/mm2, ka 247716.147 M-1s-1, kd 2.057 1/s): 5.08 | pKD (Immobilization level 13000.0 pg/mm2, Rmax 25.0 pg/mm2, ka 245446.465 M-1s-1, kd 2.231 1/s): 5.04

O=C(Nc1ccc2c(c1)CNC2)c1cc(Br)cc2[nH]c(-c3ccccc3)nc12
pKD (Immobilization level 10000.0 pg/mm2, Rmax 3.0 pg/mm2, ka 184994.652 M-1s-1, kd 0.296 1/s): 5.79 | pKD (Immobilization level 12000.0 pg/mm2, Rmax 13.0 pg/mm2, ka 22744.722 M-1s-1, kd 0.309 1/s): 4.87 | pKD (Immobilization level 13000.0 pg/mm2, ka 103523.991 M-1s-1, kd 0.302 1/s): 5.54

CC(C)c1ccc(Cl)cc1C(=O)Nc1ccc2c(c1)CNC2
pKD (Immobilization level 10000.0 pg/mm2, Rmax 50.0 pg/mm2, ka 207835.98 M-1s-1, kd 5.69 1/s): 4.56 | pKD (Immobilization level 12000.0 pg/mm2, Rmax 40.0 pg/mm2, ka 170668.879 M-1s-1, kd 3.145 1/s): 4.74 | pKD (Immobilization level 13000.0 pg/mm2, Rmax 24.0 pg/mm2, ka 212611.498 M-1s-1, kd 2.587 1/s): 4.92

O=C(Nc1ccc2c(c1)CNC2)c1ccccc1-n1cccc1
pKD (Immobilization level 5500.0 pg/mm2, Rmax 27.0 pg/mm2, ka 207569.847 M-1s-1, kd 8.279 1/s): 4.4

Cc1ccc(C(=O)Nc2ccc3c(c2)CNC3)c2[nH]ncc12
pKD (Immobilization level 10000.0 pg/mm2, Rmax 28.0 pg/mm2, ka 287009.784 M-1s-1, kd 5.44 1/s): 4.72 | pKD (Immobilization level 12000.0 pg/mm2, Rmax 65.0 pg/mm2, ka 163548.417 M-1s-1, kd 3.844 1/s): 4.63 | pKD (Immobilization level 13000.0 pg/mm2, Rmax 48.0 pg/mm2, ka 218448.051 M-1s-1, kd 4.78 1/s): 4.66

O=C(Nc1ccc2c(c1)CNC2)c1cccc(-c2cnco2)c1
pKD (Immobilization level 12000.0 pg/mm2, Rmax 4.0 pg/mm2, ka 566629.865 M-1s-1, kd 1.936 1/s): 5.47

O=C(Nc1ccc2c(c1)CNC2)c1cc(Cl)ccc1-n1ccnc1
pKD (Immobilization level 10000.0 pg/mm2, Rmax 38.0 pg/mm2, ka 298408.653 M-1s-1, kd 1.639 1/s): 5.26 | pKD (Immobilization level 12000.0 pg/mm2, Rmax 63.0 pg/mm2, ka 203693.474 M-1s-1, kd 1.266 1/s): 5.21 | pKD (Immobilization level 13000.0 pg/mm2, Rmax 40.0 pg/mm2, ka 299200.161 M-1s-1, kd 1.542 1/s): 5.29

Cc1cc(CN)cc(NC(=O)c2cc(Cl)cc3[nH]ncc23)c1
pKD (Immobilization level 10000.0 pg/mm2, Rmax 32.0 pg/mm2, ka 317735.356 M-1s-1, kd 1.709 1/s): 5.27 | pKD (Immobilization level 12000.0 pg/mm2, Rmax 41.0 pg/mm2, ka 352403.171 M-1s-1, kd 1.092 1/s): 5.51 | pKD (Immobilization level 13000.0 pg/mm2, Rmax 26.0 pg/mm2, ka 657032.757 M-1s-1, kd 1.65 1/s): 5.6

O=C(Nc1ccc2c(c1)CNC2)c1cc(Cl)cc2ccncc12
pKD (Immobilization level 10000.0 pg/mm2, Rmax 18.0 pg/mm2, ka 555072.266 M-1s-1, kd 0.336 1/s): 6.22 | pKD (Immobilization level 12000.0 pg/mm2, Rmax 46.0 pg/mm2, ka 241038.936 M-1s-1, kd 0.226 1/s): 6.03 | pKD (Immobilization level 13000.0 pg/mm2, Rmax 30.0 pg/mm2, ka 431290.6 M-1s-1, kd 0.289 1/s): 6.17

O=C1Cc2c(cc(Br)cc2C(=O)Nc2ccc3c(c2)CNC3)N1
pKD (Immobilization level 10000.0 pg/mm2, Rmax 28.0 pg/mm2, ka 911035.824 M-1s-1, kd 0.165 1/s): 6.74 | pKD (Immobilization level 12000.0 pg/mm2, Rmax 50.0 pg/mm2, ka 582104.975 M-1s-1, kd 0.125 1/s): 6.67 | pKD (Immobilization level 13000.0 pg/mm2, Rmax 39.0 pg/mm2, ka 879294.654 M-1s-1, kd 0.141 1/s): 6.79

O=C(Nc1ccc2c(c1)CNC2)c1cc(Br)cc2[nH]c(C3CCOCC3)nc12
pKD (Immobilization level 10000.0 pg/mm2, Rmax 36.0 pg/mm2, ka 49989.202 M-1s-1, kd 0.558 1/s): 4.95 | pKD (Immobilization level 12000.0 pg/mm2, Rmax 42.0 pg/mm2, ka 41393.875 M-1s-1, kd 0.2 1/s): 5.32 | pKD (Immobilization level 13000.0 pg/mm2, Rmax 57.0 pg/mm2, ka 35403.894 M-1s-1, kd 0.403 1/s): 4.94

O=C(NC[C@H]1CCCO1)[C@H](Nc1ccc2c(c1)CNC2)c1cc(Cl)cc2[nH]ncc12
pKD (Immobilization level 10000.0 pg/mm2, Rmax 25.0 pg/mm2, ka 729483.46 M-1s-1, kd 0.307 1/s): 6.38 | pKD (Immobilization level 12000.0 pg/mm2, Rmax 48.0 pg/mm2, ka 423834.605 M-1s-1, kd 0.21 1/s): 6.31 | pKD (Immobilization level 13000.0 pg/mm2, Rmax 36.0 pg/mm2, ka 640560.866 M-1s-1, kd 0.251 1/s): 6.41

O=C(Nc1ccc2c(c1)CNCCO2)c1cc(Cl)cc2[nH]ncc12
pKD (Immobilization level 10000.0 pg/mm2, Rmax 42.0 pg/mm2, ka 416936.25 M-1s-1, kd 0.968 1/s): 5.63 | pKD (Immobilization level 12000.0 pg/mm2, Rmax 47.0 pg/mm2, ka 414358.163 M-1s-1, kd 0.643 1/s): 5.81 | pKD (Immobilization level 13000.0 pg/mm2, Rmax 56.0 pg/mm2, ka 373791.933 M-1s-1, kd 0.809 1/s): 5.67

NCCc1ccc(NC(=O)c2cc(Cl)cc3[nH]ncc23)cc1
pKD (Immobilization level 10000.0 pg/mm2, Rmax 37.0 pg/mm2, ka 181570.157 M-1s-1, kd 4.215 1/s): 4.63 | pKD (Immobilization level 12000.0 pg/mm2, Rmax 45.0 pg/mm2, ka 212645.467 M-1s-1, kd 3.181 1/s): 4.83 | pKD (Immobilization level 13000.0 pg/mm2, Rmax 31.0 pg/mm2, ka 239123.399 M-1s-1, kd 3.643 1/s): 4.82

Reference: ChEMBL document CHEMBL5598561, “ASAP - In vitro binding kinetics” (2024)
